# From PubChem
# Most compounds without a hit are left out; they make up all but 19% or so of the library.
# KB-3-1 tox: kills parental KB-3-1 adenocarcinoma cells | 400,000 tested, 1.4% active | Potency, µM (highest dose often 46.1 µM), usual class: cytotoxic | KB-3-1 viability, CellTiter-Glo ATP luminescence, 72 h; note: nearly all actives have a fitted effect of over 60% in size
#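 Parental KB-3-1 adenocarcinoma cells in phenol-red-free DMEM with 10% FBS were pin-treated with compounds at several concentrations, incubated 72 h at 37 °C, and viability read by CellTiter-Glo luminescence; concentration-effect curves were fitted after normalization.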
# KB-V1 cytotox: kills drug-selected multidrug resistant KB-V1 cells. KB-V1 MDR cells viability, CellTiter-Glo, 72 h. Potency, µM (series often up to 46.1 µM), actives largely listed as cytotoxic. 400,000 tested, 3.4% active; note: nearly all actives have a fitted effect of over 60% in size
#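 Readout: CellTiter-Glo luminescence, 10 min after addition. Cells: KB-V1 MDR subline, 72 h at 37 degrees C with compound. Analysis: corrected, normalized data fitted to concentration-effect curves.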
# HT1080 IDH1KD tx: toxicity to HT-1080 IDH1 knockdown cells (counter line); 360,000 tested, 2% active; HT-1080 IDH1 knockdown viability, ATP luminescence, 48 h; Potency, µM (titrated, usually from 46.1 µM), for inactives: top-dose activity, negative = toxicity, actives largely listed as cytotoxic;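 note: 0% = DMSO wells and -100% = cell-free medium wells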
#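 Luminescent ATP read-out (CellTiter-Glo, 10 min at room temperature) after 48 h compound exposure at 37 °C gave viability of IDH1-knockdown HT-1080 cells. Activity was normalised to DMSO and cell-free wells, then fitted as concentration-response curves.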
# TDP1 cell noCPT: qHTS for Inhibitors of human tyrosyl-DNA phosphodiesterase 1 (TDP1): qHTS in cells in absence of CPT; DT40 Tdp1-/- hTDP1 cells, no CPT, ATP luminescence, 48 h; Potency, µM (highest dose often 46.2 µM), without a hit: top-dose activity change, negative = growth inhibition, most hits filed as inhibitors; 420,000 tested, 15% active; AID 686978, 2013; note: nearly all actives have a fitted effect of over 55% in size
#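 Cells were dispensed at 400 per well, compounds added by pin tool, plates incubated ≥48 hr at 37 °C, then CellTiter-Glo added for 30 min at room temperature before luminescence reading. Line: DT40 Tdp1-/- complemented with hTDP1; camptothecin omitted.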
# TDP1 cell CPT: growth inhibition of DT40 Tdp1-/-;hTDP1 cells with camptothecin (screen for TDP1 inhibitors) | Potency, µM (titrated, usually from 46.2 µM), for the others: at the top dose activity change, negative = growth inhibition, actives largely listed as inhibitors | 420,000 tested, 12% active | chicken DT40 Tdp1-/-;hTDP1 cells + 20 nM CPT, ATP luminescence, 48 h; note: nearly all actives have a fitted effect of over 55% in size
#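 Chicken DT40 Tdp1-/- cells stably complemented with human TDP1 were seeded at 400 cells/well in medium containing 20 nM camptothecin, exposed to pin-transferred compounds, and grown at 37 °C for at least 48 hr. Viability was read as ATP luminescence.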
# HT1080NT lethal: kills 2HG-producing HT-1080-NT fibrosarcoma cells. HT-1080-NT fibrosarcoma viability, CellTiter-Glo ATP luminescence, 48 h. Potency, µM (doses to about 46.1 µM), inactives show at the top dose activity, negative = less viability, hits mostly cytotoxic. 360,000 tested, 1.6% active;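 note: NT is the 2HG producing partner of a matched IDH1 knockdown line; 0% = DMSO-treated cells and -100% = media-only wells without cells; nearly all actives have a fitted effect of over 55% in size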
#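 HT-1080-NT fibrosarcoma cells (2HG-overproducing), 750 cells/well in RPMI with 5% FBS, dosed after 2 h and incubated 48 h at 37C. CellTiter-Glo luminescence normalized to DMSO and no-cell wells; concentration-response curves fitted and classed.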
# * hit, by the source's call; i = inactive; ? = inconclusive; · = not tested or not shown. Calls come from the whole dose curve; as a rule, active = well fitted curve in the direction sought with a large enough effect; inconclusive = small, poorly fitted or top-dose-only effect, or another doubt; inactive = no such curve, though single readings can be large; an effect the other way counts as inactive or inconclusive. Unless noted, % is set by controls: 0 for no effect and ±100 for the full control effect; potency is the fitted concentration of half-maximal effect.
SMILES,KB-3-1 tox,KB-V1 cytotox,HT1080 IDH1KD tx,TDP1 cell noCPT,TDP1 cell CPT,HT1080NT lethal
COc1ccc(NC(=O)Nc2nc(C(N)CC(C)C)cs2)cc1 (stereo not given),i,i,?,16µM*,?,?
CCc1ccc(C(=O)NNC(=O)C2CSC3(C)CCC(=O)N23)cc1 (stereo not given),i,i,9%,-7%,1%,6%
COc1cc2c3c(cccc3c1)C(=O)N(CCN1CCCC1)C2=O,?,10µM*,8.2µM*,0.1µM*,0.037µM*,13µM*
Nc1nc2ccc(Cl)cc2cc1C(=O)NCCc1ccc(O)cc1,?,?,?,18µM*,?,-15%
COc1cccc(CN(C)C(=O)CC[C@H]2O[C@@H](n3ccc(=O)[nH]c3=O)[C@H](O)[C@@H]2O)c1,i,i,19%,2%,4%,19%
Cc1ccc(CN2CCCN(CC(=O)Nc3ccc(C)cc3C)S2(=O)=O)cc1,i,i,·,15µM*,?,·
Cc1ccc(NC(=O)Cc2ccc(Cl)cc2)cc1S(=O)(=O)N1CCCCCC1,?,i,?,?,?,?
Cc1ccc(NC(=O)Nc2ccno2)cc1,i,i,-1%,16µM*,?,2%
CC(C)OCCCNC(=O)Cn1c(-c2cccs2)cc2cc(F)ccc21,i,i,·,?,?,·
Cc1ccc(C(=O)NC2CCN(CC(=O)Nc3cccc([N+](=O)[O-])c3)CC2)cc1,i,?,-9%,?,-45%,-26%
c1ccc2c(NCC3CCCO3)nc(N3CCOCC3)nc2c1 (stereo not given),i,i,15%,1%,-4%,8%
Cc1ccccc1-c1cncnc1N1CCNCC1,·,·,·,-7%,6%,·
COc1ccc(NC(=O)C2(C)Cc3c(-c4cccc(NC(C)=O)c4)ccnc3O2)cn1 (stereo not given),2.1µM*,i,?,1.5µM*,0.73µM*,?
COc1ccc(C)cc1NC(=O)C(Sc1nnc2ccccn12)c1ccccc1 (stereo not given),i,3.3µM*,-6%,?,-20%,-3%
CCCCN1C(=N)N([C@@H](C)CN2CCC[C@H]2CN2C(N)=NC[C@H]2CC(C)C)C[C@H]1Cc1ccccc1,i,i,-4%,?,16µM*,5%
CCCN(CC(=O)Nc1ccc(F)c(F)c1F)C(=O)c1cc([N+](=O)[O-])ccc1N1CCOCC1,i,i,-8%,?,?,3%
CC1(C)CC(CC(=O)Nc2ccc([N+](=O)[O-])cc2)C(=O)O1 (stereo not given),i,i,1%,1%,4%,6%
COC(=O)[C@]12CCCCC=C1N(Cc1ccccc1)C(=O)[C@H](CC(=O)N1CCCC1)C2,i,i,5%,?,?,15%
Cc1cc(C)c2cc(C=O)c(Cl)nc2c1,?,?,-25%,1µM*,1.2µM*,?
Cc1ccc(C(=O)C2CCN(CC(=O)NC3CCCC3)CC2)cc1,i,?,-15%,-28%,7%,-7%
COc1ccc2[nH]cc(C=O)c2c1,i,i,10%,-10%,-7%,9%
COc1ccc(CN2CC(=O)N3[C@H]4c5cc(C)ccc5OC[C@@H]4[C@H](c4ccccc4)[C@]3(C)C2=O)cc1,?,i,-9%,21µM*,?,-1%
Cc1ccc2nc(SCc3ccc([N+](=O)[O-])cc3)[nH]c2c1,?,16µM*,?,?,?,?
Cc1cccc(OCc2nc3c4c(ncn3n2)-c2ccccc2CC42CCCC2)c1,i,?,6%,-28%,?,8%
Cc1ccc(C)c(NCCCCCCCC(=O)O)c1,i,i,2%,2%,-19%,29%
SMILES,KB-3-1 tox,KB-V1 cytotox,HT1080 IDH1KD tx,TDP1 cell noCPT,TDP1 cell CPT,HT1080NT lethal
C=CCn1c(SCC(=O)NC23CC4CC(CC(C4)C2)C3)nc2cc(C(=O)O)ccc2c1=O,i,i,3%,-1%,0%,6%
Cc1nn(-c2ccc(F)cc2)c(-n2cccc2)c1C(=O)N1CCN(c2ccccc2F)CC1,?,10µM*,·,·,·,·
CN1CCN(c2ncnc3c2ncn3[C@H]2CN(Cc3ccc(Cl)cc3)C[C@@H](CO)O2)CC1,i,i,-17%,?,?,?
Cc1ccc(S(=O)(=O)N2CCOC23CCN(S(=O)(=O)c2c(C)cc(C)cc2C)CC3)cc1,?,?,-17%,?,18µM*,-5%
CN(C)c1ccc(/C=C/c2ccnc3ccccc23)cc1Br,?,?,·,7.1µM*,8.9µM*,·
COC(=O)c1nn(-c2ccccc2)c2nnc(Cc3ccc(C)cc3)c(=O)n12,i,?,11%,-7%,1%,-4%
COc1ccc2[nH]c(C)c(CCNC(=S)Nc3ccc(C)cc3)c2c1,i,i,-3%,?,18µM*,1%
COc1cccc2cc(C(=O)NCc3ccccc3Cl)c(=O)oc12,i,?,4%,0%,10%,18%
COc1ccc(N2CCN(c3ncnc4c3cnn4-c3ccc(C)c(Cl)c3)CC2)cc1,i,?,·,-12%,-11%,·
Cc1cc(C)cc(OCc2ccc(C(=O)Nc3ccccc3F)o2)c1,i,?,·,?,-23%,·
CCCc1cnc(Nc2nc(C(N)Cc3ccc(C(F)(F)F)cc3)cs2)nc1 (stereo not given),?,?,?,21µM*,?,16µM*
Cc1cc(NC(=O)C(C)SCC(=O)N(C)CC(=O)Nc2ccccc2Br)no1 (stereo not given),i,i,-4%,-9%,-5%,-9%
Cc1c(-c2ccccc2)c(P(=O)(N2CCOCC2)N2CCOCC2)c2ccccn12,i,i,17%,?,26µM*,1%
COCCOc1nc2c(c(=O)n(C)c(=O)n2C)n1Cc1cccc(OC)c1,i,?,-20%,7.3µM*,8.2µM*,-8%
COc1cc(/C=C2/SC(N)=NC2=O)ccc1Oc1ccc([N+](=O)[O-])cc1[N+](=O)[O-],i,i,-8%,2.9µM*,3.3µM*,-6%
COc1cc(C)c(Cl)cc1S(=O)(=O)N(C)C,i,i,8%,5%,-23%,5%
